PubChem BioAssay AID1159580 (chemical genetic matrix, 2015)
“And” between values parts separate entries of the source, which are not always exact repeats. Identical values can stand only once. Out of some 5,500 compounds screened, about 2,000 (36%) were called active. Not shown: some 18% with an inconclusive outcome. No stated cut-off is given here; in the data, active means normalized growth mostly below about 0.91 (no sharp cut-off); inconclusive means no clear call, values can overlap the other calls; inactive means mostly above about 0.92. The list shows a part of the results. The source holds several records for some structures; these can differ, active in one and inactive in another.

Assay: chemical genetic growth profiling, strain panel (AID 1159580);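 further: tested at 20 µM; growth read once vehicle control cultures reached saturation at 30 °C; 1 = growth at the plate median or of vehicle wells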
Conditions: S. cerevisiae deletion strains, growth OD

Measured: normalized growth

CN(C)CCCN1c2ccccc2Sc2ccc(C(F)(F)F)cc21
0.976 (inactive) and 0.395 (active): locus YGR229C, strain SMI1, stronger effect = lower value
inactive: locus YAL013W, strain DEP1, stronger effect = lower value 0.982 and 0.939 | locus YAL030W, strain snc1, stronger effect = lower value 1.01 | locus YAL040C, strain CLN3, stronger effect = lower value 0.99 | locus YBL061C, strain skt5, stronger effect = lower value 1.02 | locus YBR009C, strain hhf1, stronger effect = lower value 0.961 | locus YBR021W, strain FUR4, stronger effect = lower value 1.04 | locus YBR023C, strain chs3, stronger effect = lower value 0.999 | locus YBR171W, strain sec66, stronger effect = lower value 1.03 | locus YBR229C, strain ROT2, stronger effect = lower value 0.955 | locus YBR231C, strain swc5, stronger effect = lower value 1.04 | locus YBR279W, strain paf1, stronger effect = lower value 1.01 | locus YCL011C, strain gbp2, stronger effect = lower value 1.01 | locus YCL016C, strain dcc1, stronger effect = lower value 1.01 | locus YCL029C, strain bik1, stronger effect = lower value 0.968 | locus YCL061C, strain MRC1 (second series), stronger effect = lower value 0.987 | locus YCL061C, strain MRC1, stronger effect = lower value 1.02 | locus YCL069W, strain vba3, stronger effect = lower value 1.01 | locus YCR088W, strain abp1, stronger effect = lower value 1.02 | locus YDL005C, strain med2, stronger effect = lower value 1.06 | locus YDL035C, strain GPR1, stronger effect = lower value 0.983 | locus YDL040C, strain nat1, stronger effect = lower value 1.01 | locus YDL074C, strain BRE1, stronger effect = lower value 1.01 | locus YDL101C, strain DUN1, stronger effect = lower value 0.981 | locus YDL134C, strain PPH21, stronger effect = lower value 0.99 | locus YDL185W, strain tfp1, stronger effect = lower value 0.963 | locus YDL192W, strain arf1, stronger effect = lower value 0.963 | locus YDR001C, strain nth1, stronger effect = lower value 1.02 | locus YDR101C, strain arx1, stronger effect = lower value 0.994 | locus YDR150W, strain NUM1, stronger effect = lower value 0.978 and 0.989 | locus YDR159W, strain sac3, stronger effect = lower value 1.07 | locus YDR162C, strain NBP2, stronger effect = lower value 0.971 | locus YDR297W, strain sur2, stronger effect = lower value 1.02 | locus YDR318W, strain mcm21, stronger effect = lower value 1 | locus YDR334W, strain swr1, stronger effect = lower value 1.02 | locus YDR335W, strain msn5, stronger effect = lower value 1.02 | locus YDR363W, strain ESC2, stronger effect = lower value 0.896 | locus YDR388W, stronger effect = lower value 0.986 | locus YDR502C, strain sam2, stronger effect = lower value 0.992 | locus YEL003W, strain gim4, stronger effect = lower value 1 | locus YEL037C, strain rad23, stronger effect = lower value 1.01 | locus YEL061C, strain CIN8 (second series), stronger effect = lower value 1.01 | locus YEL061C, strain CIN8, stronger effect = lower value 0.989 | locus YER002W, strain NOP16, stronger effect = lower value 1.04 | locus YER015W, strain faa2, stronger effect = lower value 1.01 | locus YER016W, strain bim1, stronger effect = lower value 1.02 | locus YER110C, stronger effect = lower value 0.961 | locus YER111C, strain swi4, stronger effect = lower value 1.01 | locus YER155C, strain BEM2 (second series), stronger effect = lower value 1.06 | locus YER155C, strain BEM2, stronger effect = lower value 1 | locus YER167W, strain BCK2, stronger effect = lower value 0.997 | locus YGL078C, strain dbp3, stronger effect = lower value 0.985 | locus YGL086W, strain mad1, stronger effect = lower value 0.998 | locus YGL167C, strain pmr1, stronger effect = lower value 1.02 | locus YGL173C, strain kem1, stronger effect = lower value 0.996 | locus YGL227W, strain vid30, stronger effect = lower value 1.03 | locus YGL240W, strain doc1, stronger effect = lower value 1.05 | locus YGL248W, strain PDE1, stronger effect = lower value 0.983 | locus YGL253W, strain hxk2, stronger effect = lower value 1 | locus YGR078C, strain PAC10, stronger effect = lower value 1.01 | locus YGR135W, strain pre9, stronger effect = lower value 0.982 | locus YGR252W, strain gcn5, stronger effect = lower value 0.989 | locus YHR013C, strain ard1, stronger effect = lower value 0.939 | locus YHR027C, strain rpn1, stronger effect = lower value 1.01 | locus YHR030C, strain SLT2, stronger effect = lower value 0.991 and 1 | locus YHR079C, strain IRE1 (second series), stronger effect = lower value 0.975 | locus YHR079C, strain IRE1, stronger effect = lower value 0.991 | locus YHR094C, strain hxt1, stronger effect = lower value 0.981 | locus YHR129C, strain ARP1, stronger effect = lower value 1 | locus YHR142W, strain chs7, stronger effect = lower value 0.958 | locus YHR200W, strain rpn10, stronger effect = lower value 0.988 | locus YIL066C, strain RNR3, stronger effect = lower value 0.973 | locus YIL073C, strain SPO22, stronger effect = lower value 0.942 | locus YIL125W, strain kgd1, stronger effect = lower value 0.974 | locus YIR030C, strain dcg1, stronger effect = lower value 0.974 | locus YJL092W, strain hpr5, stronger effect = lower value 1.01 | locus YJL095W, strain BCK1 (second series), stronger effect = lower value 0.968 | locus YJL095W, strain BCK1, stronger effect = lower value 1.02 and 0.998 | locus YJL115W, strain asf1, stronger effect = lower value 1.03 | locus YJL129C, strain trk1, stronger effect = lower value 1.03 | locus YJL134W, strain LCB3, stronger effect = lower value 0.987 | locus YJL154C, strain vps35, stronger effect = lower value 1.01 | locus YJL164C, strain tpk1, stronger effect = lower value 0.921 | locus YJL166W, strain qcr8, stronger effect = lower value 0.951 | locus YJL168C, strain set2, stronger effect = lower value 0.978 | locus YJL187C, strain SWE1 (second series), stronger effect = lower value 0.992 | locus YJL187C, strain SWE1, stronger effect = lower value 1.01 | locus YJR043C, strain POL32, stronger effect = lower value 1
active: locus YAL021C, strain ccr4, stronger effect = lower value 0.799 | locus YAL026C, strain drs2, stronger effect = lower value 0.329 | locus YDR069C, strain doa4, stronger effect = lower value 0.846 | locus YDR137W, strain rgp1, stronger effect = lower value 1.25 [resistant] | locus YDR195W, strain ref2 1.27 [resistant] | locus YDR392W, strain spt3, stronger effect = lower value 1.22 [resistant] | locus YFR010W, strain ubp6, stronger effect = lower value 0.831
